EWS-Fli block: EWS/Fli-driven NR0B1 reporter inhibitors, primary screen, A673 cells, NR0B1 luciferase, luminescence, MLPCN library; viability-normalised; inhibition, % at 12.6 µM; 350,000 tested, 0.67% active;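 active means mean inhibition of at least 50% after viability correction, with every replicate also passing that limit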;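 further: firefly luciferase signal divided by Alamar Blue viability fluorescence both relative to DMSO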
PAX8 reporter: inhibitors of PAX8-driven TPO luciferase reporter, primary screen, RMG-I cells, single concentration; 360,000 tested, 1.2% active; inhibition, % at 12.6 µM; AID 652154, 2013; SteadyGlo, 24 h;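 active means mean replicate inhibition at least 60% with every replicate also reaching 60%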;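 further: luciferase light reporting Pax8 driven TPO promoter activity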
rRNA inh HTS: reduced GFP signal of wild-type E. coli, primary screen, bacterial rRNA inhibitor project, GFP/RFP fluorescence, OD600, single point; GFP signal change (wild-type ribosome), % (test concentration not listed); AID 720706, 2013; E. coli WT GFP vs humanized-ribosome RFP mutants, 24 h; hits give low values; DMSO median 0, no signal -100; 350,000 tested, 1.6% active;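 active means significant combined selectivity score with lowered wild-type GFP, culture density cut under 30%, mutant RFP and density less affected; inactive means any of these conditions unmet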
PGC1a acetyl inh: inhibitors of PGC1a acetylation signal, primary screen, cell-based, U2OS, AlphaScreen, inhibitor mode; inhibition, % at 15.6 µM; 350,000 tested, 0.17% active; AlphaScreen anti-acetyl-lysine; with virally co-expressed GCN5 acetyltransferase; AID 651687, 2012;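 active means every replicate shows inhibition of at least 40%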
LGR2 antag: inhibitors of bursicon-induced LGR2 CRE-luciferase signal, primary screen, cell-based, HEK293, CRE-luciferase reporter, bursicon stimulation. Drosophila bursicon receptor LGR2 (rickets). AID 720647, 2013. inhibition, % at 9.99 µM. bursicon-stimulated, 4 h. 380,000 tested, 0.35% active;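 active means drop in luminescence signal, shown as inhibition above about 50% in the replicate tests, limit read from the data, passing the limit was not always enough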;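 further: agonist challenge used bursicon conditioned medium at about half maximal strength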
SIRT5 inh: SIRT5 desuccinylase inhibitors, primary screen, biochemical, fluorescence imaging, single point, set 5; NAD-dependent protein deacylase sirtuin-5, mitochondrial (Homo sapiens), Q9NXA8; Purified SirT5, succinyl-peptide AMC, trypsin-coupled fluorescence; 330,000 tested, 1.1% active; inhibition, % at 15 µM; in the data active means inhibition above about 15%
Target sequence (Q9NXA8 whole entry, looked up): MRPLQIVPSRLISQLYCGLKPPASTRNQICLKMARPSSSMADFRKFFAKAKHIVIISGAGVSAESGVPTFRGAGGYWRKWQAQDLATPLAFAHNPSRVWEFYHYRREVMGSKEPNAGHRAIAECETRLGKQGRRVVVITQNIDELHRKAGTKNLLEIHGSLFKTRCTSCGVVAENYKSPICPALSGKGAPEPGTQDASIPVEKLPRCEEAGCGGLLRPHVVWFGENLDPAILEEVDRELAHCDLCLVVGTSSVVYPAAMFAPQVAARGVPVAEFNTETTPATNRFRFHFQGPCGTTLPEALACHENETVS
Large screens that a line does not name were inactive. Sampled rows, rich in hits. Any-hit rate of the full collection: about 3.4%.

Cc1c(C)c2cc(Cl)c(OCC(=O)Nc3ccccn3)cc2oc1=O	none (no result: SIRT5 inh)
C[C@@H]1CN([C@H](C)CO)C(=O)c2cc(NS(=O)(=O)c3ccc(Cl)cc3)ccc2O[C@@H](C)CCCCO[C@@H]1CN(C)CC1CCCCC1	EWS-Fli block 61, PAX8 reporter 78 (no result: SIRT5 inh)
CCCC(=O)Nc1ccc2c(c1)OC[C@@H](C)N(Cc1ccccc1)C[C@H](C)[C@H](OC)CN(C)C2=O	none
CC(C)(C)[S@](=O)N1Cc2cc(C(=O)N[C@@H]3CCN(Cc4ccccc4)C3)nc(-c3cccc(-c4cncnc4)c3)c2[C@@H]1CCO	none (no result: EWS-Fli block, PAX8 reporter, PGC1a acetyl inh, LGR2 antag, SIRT5 inh)
COc1ccc(C[C@H]2CCc3cnnn3COC[C@@H](Cc3ccccc3)NC2=O)cc1	none (no result: PGC1a acetyl inh)
COc1ccc(C2=Nc3ccccc3NC(=O)C2N(Cc2ccccc2)C(=O)C2=NNC(=O)CC2)cc1 (centres undefined)	rRNA inh HTS -23.0
Cc1ccc(S(=O)(=O)N(C)C[C@H]2OCc3ccccc3-c3c(n(C)c4ccccc34)C(=O)N([C@H](C)CO)C[C@H]2C)cc1	SIRT5 inh 20 (no result: PAX8 reporter)
COc1cc(/C=C/C(=O)OCC(=O)NCCCc2ccccc2)cc(OC)c1OC	rRNA inh HTS -18.4
CN1C(C(=O)Nc2cccc(O)c2)=CC(c2cccs2)=NS1(=O)=O	none
Cc1ccc(-c2ccc3c(c2)O[C@@H](CN(C)Cc2ccccn2)[C@@H](C)CN([C@@H](C)CO)S3(=O)=O)cc1	none (no result: PAX8 reporter)
C[C@@H](NC(=O)C[C@H]1C[C@@H]2c3cc(NC(=O)C4CCOCC4)ccc3O[C@@H]2[C@@H](CO)O1)c1ccccc1	none
C[C@H](CCC(=O)O)[C@H]1CC[C@H]2[C@@H]3CC[C@@H]4C[C@H](O)CC[C@]4(C)[C@H]3C[C@H](O)[C@]12C	none
O=C(CN1C(=O)c2ccccc2S1(=O)=O)Nc1ncc(Cl)cc1Cl	EWS-Fli block 58, LGR2 antag 69
c1ccc(SCc2nc3ccccc3s2)nc1	rRNA inh HTS -22.6
CCC(=O)N1CCC2(CC1)CN(Cc1ccc(Cl)cc1)[C@H](CO)c1[nH]c3cc(OC)ccc3c12	none (no result: PAX8 reporter)
CC(=O)NCCCc1nc2ccccc2n1Cc1cc(C)ccc1C	none (no result: PGC1a acetyl inh)
CCCCCCN(C(=O)CCCCCN1C(=O)NC(c2ccc(-c3ccccc3)cc2)C(C(=O)OCc2ccccc2)=C1C)C(C)C(=O)NCCCC (centres undefined)	PAX8 reporter 75 (no result: PGC1a acetyl inh)
CO[C@H]1CN(C)C(=O)c2cc(NC(C)=O)ccc2OC[C@@H](C)N(Cc2cc(F)ccc2F)C[C@H]1C	none
CCCc1[nH]n(-c2nc3ccccc3s2)c(=O)c1C=NCC1CCCO1 (centres undefined)	rRNA inh HTS -25 (no result: EWS-Fli block, PAX8 reporter)
Cc1ccc(C(O)(C(=O)NN(C(=O)c2ccccc2)c2ccccc2)c2ccc(C)cc2)cc1	none (no result: rRNA inh HTS, PGC1a acetyl inh, LGR2 antag)
CCc1cc(C(=O)N/N=C/c2ccc(O)cc2O)c2ccccc2n1	PAX8 reporter 66.5 (no result: EWS-Fli block, PGC1a acetyl inh)
O=C(NCCCn1ccnc1)c1ccc(NS(=O)(=O)c2ccc(Cl)c(Cl)c2)cc1	SIRT5 inh 20 (no result: PGC1a acetyl inh)
Cc1nc2ccc(NC(=O)c3ccc(Cl)c(NC(=O)c4cccs4)c3)cc2s1	none (no result: EWS-Fli block, PAX8 reporter, rRNA inh HTS, LGR2 antag, SIRT5 inh)
COc1cc2c(O)c3c(c(-c4ccc5c(c4)OCO5)c2cc1OC)C(=O)OC3	none (no result: EWS-Fli block, PAX8 reporter, rRNA inh HTS, LGR2 antag, SIRT5 inh)
CCC1(C)Cc2ccccc2-c2nc(NCCCO)[nH]c(=O)c21 (centres undefined)	rRNA inh HTS -28
CCOC(=O)C1=C(c2ccccc2)NC(=O)NC1c1ccc(O)c(OCC)c1 (centres undefined)	none
Cc1cc(C)n(C(=O)c2cccc([N+](=O)[O-])c2C)n1	SIRT5 inh 34 (no result: LGR2 antag)
COc1ccc(C[C@H]2CCn3nncc3COCCCNC2=O)cc1	none (no result: EWS-Fli block, PAX8 reporter, PGC1a acetyl inh, LGR2 antag, SIRT5 inh)
C/C=C/c1ccc(C2[C@@H]3CN(C(=O)Nc4ccc(F)cc4)C[C@H]2N3)cc1 (some centres undefined)	none
O=C(Nc1cc(F)ccc1F)N1CCCCN2[C@@H](CO)[C@H](c3ccc(-c4cccnc4)cc3)[C@@H]2C1	rRNA inh HTS -24.5 (no result: SIRT5 inh)
CC1=NN(c2ccccc2)C(=O)C1/C=C1\NC(=S)NC1=O (centres undefined)	SIRT5 inh 15 (no result: PGC1a acetyl inh)
Cc1ccc(-c2ccc3c(c2)O[C@H](CN(C)Cc2ccccn2)[C@@H](C)CN([C@H](C)CO)S3(=O)=O)cc1	EWS-Fli block 63 (no result: PAX8 reporter)
CN=C(Nc1ccc(C(=O)OC)s1)c1ccccc1	SIRT5 inh 31.6 (no result: PGC1a acetyl inh)
C[C@H](CO)N1C[C@H](C)[C@@H](CN(C)Cc2ccc3c(c2)OCO3)OCCCC[C@H](C)Oc2ccc(NC(=O)Nc3ccc(F)cc3)cc2C1=O	none
CCCCCc1cc(=O)oc2c(C(CCN3CCCCC3)c3ccc4c(c3)OCO4)c(OC)cc(OC)c12 (centres undefined)	PAX8 reporter 87.6 (no result: SIRT5 inh)
CCC(O)(CC)C(=O)N/N=C/c1cc(Br)cc(Br)c1O	rRNA inh HTS -21
C[C@@H]1CCCCO[C@H](CN(C)C(=O)c2ccccc2)[C@@H](C)CN([C@@H](C)CO)C(=O)c2cc(NC(=O)c3ccccc3)ccc2O1	none (no result: EWS-Fli block)
CNC(=O)OCc1nc(SSC(C)(C)C)n(C)c1COC(=O)NC	EWS-Fli block 67 (no result: SIRT5 inh)
OCC1(Cc2ccc(Cl)cc2)CCN(Cc2ccc3nsnc3c2)CC1	rRNA inh HTS -23.2
COc1ccc(COC(=O)c2cc([N+](=O)[O-])ccc2N2CCOCC2)cc1F	PAX8 reporter 96.0 (no result: PGC1a acetyl inh)
COc1cc(/C=N/NC(=S)Nc2cccc(C(=O)O)c2)cc(OC)c1OC	SIRT5 inh 23.4
Cc1ccccc1S(=O)(=O)N1[C@@H]2CNC[C@H]1C2c1ccc(/C=C/c2ccccc2)cc1 (some centres undefined)	none (no result: EWS-Fli block, PAX8 reporter)
Cc1noc(C)c1S(=O)(=O)N(C)C[C@@H]1Oc2ccc(NC(=O)Nc3ccc4c(c3)OCO4)cc2CC(=O)N([C@@H](C)CO)C[C@H]1C	none (no result: EWS-Fli block)
CN(C)C(=O)C[C@@H]1C=C[C@@H](NC(=O)C2CCOCC2)[C@H](CO)O1	none (no result: PAX8 reporter, PGC1a acetyl inh)
O=C(Nc1ccc(Cl)c(Cl)c1)N[C@@H]1CC[C@@H](CCNC(=O)c2ccc(F)cc2)O[C@@H]1CO	none
CC1CCN(C(=O)c2[nH]cnc2C(=O)NCc2ccccc2)CC1	none
C=C(CN(C)C)C(=O)c1ccc(OC2OC(COC(C)=O)C(OC(C)=O)C(OC(C)=O)C2OC(C)=O)cc1 (centres undefined)	PAX8 reporter 83.2 (no result: rRNA inh HTS)
COc1ccc(Cl)cc1NC(=O)CN(C)CC(=O)Nc1cc(OC)c(OC)c(OC)c1	EWS-Fli block 62, SIRT5 inh 15
O=c1[nH]c(=O)n(C2CC(O)C(CO)O2)cc1Br (centres undefined)	none
Cc1ccc(CCNS(=O)(=O)c2ccc3c(c2)NC(=O)CCS3)cc1	none (no result: EWS-Fli block)
C[C@H](CO)N1C[C@H](C)[C@H](CN(C)S(=O)(=O)c2ccc(Cl)cc2)OCCCC[C@H](C)Oc2ccc(NC(=O)Nc3ccc4c(c3)OCO4)cc2C1=O	SIRT5 inh 20.7
COc1ccc(S(=O)(=O)N(C)C[C@H]2OCCCC[C@H](C)Oc3ccc(NS(=O)(=O)c4ccc(C)cc4)cc3C(=O)N([C@@H](C)CO)C[C@@H]2C)cc1	PAX8 reporter inconclusive, SIRT5 inh 22
CCCOc1ccccc1OCC(=O)Nc1ccc(S(=O)(=O)N2CCCC2)cc1	none (no result: PGC1a acetyl inh)
O=C(c1ccc(F)cc1)N1CC(=O)N2[C@@H](CO)[C@H](c3ccc(C#CCC4CCCC4)cc3)[C@@H]2C1	SIRT5 inh 15.6
